PubChem BioAssay (NCATS)
Values joined by “and” are separate entries in the source; they are usually repeats but may differ in a detail not shown here. Equal entries are not always repeated. Records with an inconclusive call do not appear. A call without a number means that no potency is given here. Active and inactive are the calls of the source. Unless noted, calls come from the whole dose curve; as a rule, active = well fitted curve in the direction sought with a large enough effect; inconclusive = small, poorly fitted or top-dose-only effect, or another doubt; inactive = no such curve, though single readings can be large; an effect the other way counts as inactive or inconclusive.

Columns and labels:
[1] = qHTS Assay for Lipid Storage Modulators (AID 1519; calls by dose curve); details: Drosophila S3 cells, BODIPY lipid droplet/cell ratio, laser cytometry, cells loaded with oleic acid
Procedure, shortened: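 Cells seeded at 5,000 per well were treated with compounds over a concentration series and loaded with oleic acid (400 uM, as added). Lipid droplet fluorescence (488 nm excitation, 500-530 nm channel) was read by laser-scanning cytometry and normalized to 20 uM Triacsin C.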

[2] = biological target: alpha-glucosidase (Oryza sativa, rice) (UniProt Q653V4); experiment: Counterscreen for Glucocerebrosidase Inhibitors: qHTS Assay for Rice alpha-Glucosidase at pH 5.0 (AID 997)
Procedure, shortened: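 Endpoint fluorogenic assay at pH 5.0: compounds (0.7 nM to 77 uM) titrated against 4 nM rice enzyme and 400 uM 4-MU-alpha-glucoside for 20 min at room temperature; NaOH/glycine stop, read ex 365/em 440 nm, Hill-fitted AC50.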

[3] = Validation of Assay for Modulators of Lamin A Splicing (AID 1459; active = well fitted curve in the direction sought with a large enough effect in the signal ratio; the % refers to the signal ratio;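 note: cells exposed to compound for two days before reading; ratio rise marks activators and ratio drop marks inhibitors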)
Procedure, shortened: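 Splicing correction read as GFP (500-530 nm) over DsRed2 (575-640 nm) object intensity after 48 h compound exposure of reporter HeLa S3 clones (600 cells/well, 2% FBS medium); ancitabine and cycloheximide titrations, 0.5% DMSO as vehicle.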

[4] = biological target: DNA repair nuclease/redox regulator APEX1 (Homo sapiens) (UniProt P27695); experiment: qHTS Validation Assay for Inhibitors of the Human Apurinic/apyrimidinic Endonuclease 1 (APE1) (AID 1705;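 note: TAMRA fluorescence gain over two minutes as APE1 cuts a quenched THF abasic duplex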)
Chain of DNA repair nuclease/redox regulator APEX1 (Homo sapiens) (P27695 whole entry, looked up): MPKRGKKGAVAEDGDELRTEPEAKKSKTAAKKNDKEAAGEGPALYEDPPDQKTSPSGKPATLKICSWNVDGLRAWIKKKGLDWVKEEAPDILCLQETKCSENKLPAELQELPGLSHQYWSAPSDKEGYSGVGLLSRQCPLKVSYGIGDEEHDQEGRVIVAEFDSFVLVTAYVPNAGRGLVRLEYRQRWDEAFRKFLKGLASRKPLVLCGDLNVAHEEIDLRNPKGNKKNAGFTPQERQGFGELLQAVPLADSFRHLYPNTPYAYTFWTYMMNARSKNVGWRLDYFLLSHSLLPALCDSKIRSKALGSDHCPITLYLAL
Procedure, shortened: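 Activity read as rising fluorescence (598 nm emission, 525 nm excitation) from incision of a TAMRA/BHQ-2 duplex carrying a THF abasic site (50 nM). Compound and enzyme sat 15 min at RT before substrate start; signal change between first and third 60-s reads.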

[5] = Counterscreen for APE1 Inhibitors: Fluorescent Dye Displacement Validation Assay (AID 1707)
Procedure, shortened: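 Signal: ThO fluorescence (ex 480 nm/em 540 nm) on binding 50 nM dsDNA; displacement by test compound reduces it. Conditions: 250 nM dye, 50 mM Tris-HCl pH7.5, 2 mM MgCl2, 50mM NaCl, 0.01% Tween-20.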

[6] = biological target: Endonuclease 4 (Escherichia coli (strain K12)) (UniProt P0A6C1); experiment: Counterscreen for APE1 Inhibitors: qHTS Validation Assay for Inhibitors of Endonuclease IV (AID 1708)
Procedure, shortened: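 Read-out: fluorescence rise (ex 525/em 598 nm) from incision of a TAMRA/BHQ-2 double-stranded THF abasic-site substrate (50 nM), measured kinetically; third-minus-first read difference gave reaction progress. Enzyme 2 nM.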

[7] = qHTS for differential inhibitors of proliferation of Plasmodium falciparum line 7G8 (AID 1815);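 note: parasite growth measured after three days of incubation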; note: potency is the fitted concentration of half-maximal effect
[8] = qHTS for differential inhibitors of proliferation of Plasmodium falciparum line GB4 (AID 1816); details: Potency: Plasmodium falciparum GB4 proliferation inhibition;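 note: parasite growth measured after 72 h incubation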; note: potency is the fitted concentration of half-maximal effect
[9] = qHTS for differential inhibitors of proliferation of Plasmodium falciparum line 3D7 (AID 1876); note: potency is the fitted concentration of half-maximal effect
[10] = qHTS for differential inhibitors of proliferation of Plasmodium falciparum line D10 (AID 1877);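 note: parasites grown with compound for 72 h before DNA staining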; note: potency is the fitted concentration of half-maximal effect
[11] = qHTS for differential inhibitors of proliferation of Plasmodium falciparum line Dd2 (AID 1882); details: Potency: Plasmodium falciparum Dd2 proliferation inhibition;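 note: compound exposure of 72 h on infected erythrocytes; nearly all actives have a fitted effect of over 65% in size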
Procedure, shortened: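 RBC culture, 0.3% parasitemia / 2.5% Hct final; cpd added by pin tool in DMSO; 72 h, 37 C, 5% CO2; lysis buffer + SYBR Green I, o/n RT dark; FI 485/535; norm. to artemisinin 0.29 uM and DMSO.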

[12] = qHTS for differential inhibitors of proliferation of Plasmodium falciparum line W2 (AID 1883); details: Potency: Plasmodium falciparum W2 proliferation inhibition;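 note: parasites grown with compound for 72 h before lysis and staining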; note: potency is the fitted concentration of half-maximal effect
[13] = biological target: Alpha-galactosidase A (Homo sapiens) (UniProt P06280); experiment: Counterscreen for Glucocerebrosidase Inhibitors: qHTS Assay for Human alpha-Galactosidase at pH 4.5 (AID 992)
Chain of Alpha-galactosidase A (Homo sapiens) (P06280 whole entry, looked up): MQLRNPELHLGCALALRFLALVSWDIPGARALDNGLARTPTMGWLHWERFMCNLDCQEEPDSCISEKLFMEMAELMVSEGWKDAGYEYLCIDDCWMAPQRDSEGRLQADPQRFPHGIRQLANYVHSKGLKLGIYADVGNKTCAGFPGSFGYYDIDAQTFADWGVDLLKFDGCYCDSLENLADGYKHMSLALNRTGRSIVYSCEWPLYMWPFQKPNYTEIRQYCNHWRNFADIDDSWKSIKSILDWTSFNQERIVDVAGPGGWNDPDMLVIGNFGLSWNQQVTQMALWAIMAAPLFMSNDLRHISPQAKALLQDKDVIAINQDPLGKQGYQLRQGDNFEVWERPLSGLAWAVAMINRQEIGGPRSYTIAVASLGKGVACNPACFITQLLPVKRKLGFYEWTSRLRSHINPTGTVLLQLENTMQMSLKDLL
Procedure, shortened: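 Citrate buffer pH 4.5, Tween-20 0.005%. Enzyme 2 nM, substrate 80 uM, 20 min RT. Stop pH 10. Fluorescence Ex 365/Em 440. AC50 by Hill fit.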

[14] = Cell Viability - LYMP1-002 - Assay at 24 hr (AID 993)
Procedure, shortened: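 CellTiter-Glo luminescence (intracellular ATP) after 24 h compound exposure, 37 C, in LYMP1-002 human lymphoblastoid cells; decreased ATP taken as cytotoxicity. AC50 from standard Hill fit of concentration-response curves.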

[15] = measured here: cell count channel max response
[16] = measured here: lipid channel max response

Structure (SMILES): O=c1cc(-c2ccccc2)oc2c(O)c(O)ccc12
- activity change, negative = inhibition ([1]; at 57.5 µM (top of the series)): -5.17% (inactive)
- max response [1, 15]: -10.5%
- max response [1, 16]: -5.87%

Structure (SMILES): Cc1c(Nc2ncccc2C(=O)O)cccc1C(F)(F)F
- activity change, negative = inhibition ([1]; at 25.7 µM (top of the series)): -1.24% (inactive)
- max response [1, 15]: -9.98%
- max response [1, 16]: -11.1%

Structure (SMILES): CN(C)C(N)=NCCC[C@H](N)C(=O)O
- outcome [2]: inactive
- outcome [3]: inactive
- Potency [4]: inactive
- Potency [5]: inactive
- Potency [6]: inactive
- Potency [7]: inactive
- Potency [8]: inactive
- Potency [9]: inactive
- Potency [10]: inactive
- Potency [11]: inactive
- Potency [12]: inactive

Structure (SMILES): N=C(N)SCCc1ccc(CCSC(=N)N)cc1
- outcome [13]: inactive
- outcome [2]: inactive
- outcome [3]: inactive
- Potency [4]: inactive
- Potency [5]: inactive
- Potency [6]: inactive
- Potency [9]: inactive
- Potency [11]: inactive
- Potency [12]: 11.2 µM (active)

Structure (SMILES): N#C/C(=C\c1ccc(O)c(O)c1)C(=O)NCCCc1ccccc1
- outcome [13]: inactive
- outcome [2]: inactive
- outcome [3]: inactive
- Potency [4]: inactive
- Potency [6]: inactive
- Potency [7]: 8.91 µM (active)
- Potency [8]: 14.1 µM (active)
- Potency [10]: 11.2 µM (active)
- Potency [12]: 7.08 µM (active)

Structure (SMILES): NO
- outcome [2]: inactive
- outcome [3]: inactive
- Potency [5]: inactive
- Potency [6]: inactive
- Potency [11]: inactive

Structure (SMILES): COC(=O)c1c(C)[nH]c(C)c1C(=O)c1ccccc1Cc1ccccc1
- outcome [2]: inactive
- outcome [3]: inactive
- Potency [4]: inactive
- Potency [5]: inactive
- Potency [7]: 7.94 µM (active)
- Potency [8]: 7.94 µM (active)
- Potency [9]: 8.91 µM (active)
- Potency [10]: 14.1 µM (active)
- Potency [12]: 8.91 µM (active)

Structure (SMILES): CN[C@H](CC(C)C)C(=O)N[C@H]1C(=O)N[C@@H](CC(N)=O)C(=O)N[C@H]2C(=O)N[C@H]3C(=O)N[C@H](C(=O)N[C@H](C(=O)O)c4cc(O)cc(O)c4-c4cc3ccc4O)[C@H](O)c3ccc(c(Cl)c3)Oc3cc2cc(c3O[C@@H]2O[C@H](CO)[C@@H](O)[C@H](O)[C@H]2O[C@H]2C[C@](C)(N)[C@H](O)[C@H](C)O2)Oc2ccc(cc2Cl)[C@H]1O
- outcome [3]: inactive
- Potency [5]: inactive
- Potency [7]: inactive
- Potency [8]: inactive
- Potency [9]: inactive
- Potency [10]: inactive
- Potency [11]: inactive
- Potency [12]: inactive

Structure (SMILES): Oc1ccccc1O
- outcome [13]: inactive
- Potency [14]: inactive
- outcome [2]: inactive
- activity change, negative = inhibition ([1]; at 57.5 µM (top of the series)): -4.75% (inactive)
- max response [1, 15]: -20.2%
- max response [1, 16]: -25.6%
- Potency [5]: inactive

Structure (SMILES): CCN1/C(=C/C(C)=O)Sc2ccc(OC)cc21
- outcome [2]: inactive
- activity change, negative = inhibition ([1]; at 57.5 µM (top of the series)): 0.847% (inactive)
- max response [1, 15]: -21.8%
- max response [1, 16]: -21.7%
- Potency [4]: inactive
- Potency [5]: inactive
- Potency [6]: inactive
- Potency [10]: inactive
- Potency [11]: inactive
- Potency [12]: 14.1 µM (active)

Structure (SMILES): CC(C(=O)O)c1ccc(C(=O)c2cccs2)cc1 (stereo not drawn)
- activity change, negative = inhibition ([1]; at 57.5 µM (top of the series)): 15.6% (inactive)
- max response [1, 15]: 8.76%
- max response [1, 16]: 31%

Structure (SMILES): Cc1c(N)c(=O)n(-c2ccccc2)n1C
- activity change, negative = inhibition ([1]; at 25.7 µM (top of the series)): -0.255% (inactive)
- activity change, negative = inhibition ([1]; at 57.5 µM (top of the series)): 3.79% (inactive)
- max response [1, 15]: 3.27% and 4.31%
- max response [1, 16]: 6.06% and 9.92%

Structure (SMILES): COC1=C(OC)C(=O)c2ccccc2C1=O
- outcome [13]: inactive
- outcome [2]: inactive
- Potency [4]: inactive
- Potency [5]: inactive
- Potency [6]: inactive
- Potency [7]: 8.91 µM (active)
- Potency [8]: 10 µM (active)
- Potency [9]: 10 µM (active)
- Potency [10]: 11.2 µM (active)
- Potency [12]: 11.2 µM (active)

Structure (SMILES): CN(C)c1ccc(/C=C2\C(=O)Nc3ccccc32)cc1
- activity change, negative = inhibition ([1]; at 57.5 µM (top of the series)): 0.655% (inactive)
- max response [1, 15]: -28.2%
- max response [1, 16]: -23.7%
- Potency [4]: inactive
- Potency [7]: 8.91 µM (active)
- Potency [8]: 12.6 µM (active)
- Potency [12]: 12.6 µM (active)
